Screening results (PubChem)
Rows were chosen to be rich in hits. Some 6.2% of all compounds tested hit in one or more screens of this group.
VP16 counter: counter-screen for ROR gamma inhibitors: Gal4-VP16 reporter; Drosophila S2 Gal4-VP16 UAS-luciferase, luminescence, 20 h; Potency, µM (top dose mostly 53.6 µM), for inactives: at the top dose activity, negative = inhibition, actives largely listed as inhibitors; actives 3.5% (n = 310,000); AID 2546;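 note: Gal4-VP16 expression switched on by copper sulfate through the metallothionein promoter; nearly all actives have a fitted effect of over 50% in size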
KinaseGlo FLuc: counter-screen: inhibitors of Kinase-Glo firefly luciferase. Kinase-Glo luciferase, ATP luminescence, 8 min. Potency, µM (top dose mostly 38.3 µM), inactives show top-dose activity change, negative = inhibition, usual class: inhibitors. actives 0.28% (n = 200,000); note: nearly all actives have a fitted effect of over 60% in size
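Recombinant Kinase-Glo luciferase, 10 uM ATP (linear range), luciferin; imidazole pH 7.2 / KCl / MgCl2 / Tween / BSA buffer; 8 min RT; luminescence.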
RORgamma inh: ROR gamma (mouse) transcription inhibition. P51450. Drosophila S2 Gal4-RORgamma UAS-luciferase reporter, 20 h. Potency, µM (series often up to 53.6 µM), inactives show top-dose activity change, negative = inhibition, usual class: inhibitors. actives 5.4% (n = 310,000); note: nearly all actives have a fitted effect of over 60% in size
Target sequence (P51450 whole entry, looked up, the tested form may be a part): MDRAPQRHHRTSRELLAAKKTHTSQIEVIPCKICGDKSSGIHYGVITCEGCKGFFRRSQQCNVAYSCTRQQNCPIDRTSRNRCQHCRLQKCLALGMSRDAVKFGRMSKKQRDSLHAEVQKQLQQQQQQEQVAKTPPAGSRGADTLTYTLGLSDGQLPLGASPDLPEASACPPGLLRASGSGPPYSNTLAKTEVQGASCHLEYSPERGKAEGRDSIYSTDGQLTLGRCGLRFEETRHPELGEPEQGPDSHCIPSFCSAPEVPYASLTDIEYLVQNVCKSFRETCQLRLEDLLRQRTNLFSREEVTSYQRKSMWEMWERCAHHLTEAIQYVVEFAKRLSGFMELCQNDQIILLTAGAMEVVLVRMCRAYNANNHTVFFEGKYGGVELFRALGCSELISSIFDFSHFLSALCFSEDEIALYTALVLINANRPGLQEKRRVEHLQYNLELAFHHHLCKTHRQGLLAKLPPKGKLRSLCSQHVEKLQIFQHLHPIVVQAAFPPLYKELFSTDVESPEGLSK
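ROR gamma transcriptional activity was tracked as Gal4-UAS luciferase output in stably transfected Drosophila Schneider cells, with compound added 1 hr before 700 uM copper sulfate induction and a 20 hr ambient-temperature incubation.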
Active calls of the source: *; ? = inconclusive; nt = not tested or not shown; [ ] = dose if it differs, or a comment. Calls come from the whole dose curve; as a rule, active = well fitted curve in the direction sought with a large enough effect; inconclusive = small, poorly fitted or top-dose-only effect, or another doubt; inactive = no such curve, though single readings can be large; an effect the other way counts as inactive or inconclusive. % is set by controls: 0 for no effect and ±100 for the full control effect; potency is the fitted concentration of half-maximal effect.

SMILES	VP16 counter	KinaseGlo FLuc	RORgamma inh
Oc1ccc(Br)cc1-c1cc(-c2ccc(Cl)cc2)n[nH]1	?	-0.8%	?
O=C(NC(=S)NCC1CCCO1)c1ccc(Cl)cc1 (stereo not drawn)	?	-1.9%	11.2µM*
CCCc1cc(NC(=O)CCl)n(-c2ccccc2)n1	20µM*	-1.1%	?
CC(=O)NNc1ncnc2c1cnn2-c1ccc(C)c(C)c1	18.0%	-2.2%	-37.1%
O=C1OCC2=C1C(c1ccc(F)cc1)c1cc3c(cc1N2)OCCO3 (stereo not drawn)	2.9%	0.4%	-15.0%
CCc1ccc2c(c1)C1(NN=C(c3ccc(C)cc3)S1)C(=O)N2 (stereo not drawn)	3.55µM*	-2.9%	3.98µM*
CC(C)c1nc2ccc(Br)cn2c1NC1CCCC1	?	2.8%	7.08µM*
Cc1ccccc1NC(=O)OCc1ccccc1	2.3%	nt	22.0%
COCCn1c(=S)[nH]c2cc(C(=O)N3CCc4ccccc43)ccc2c1=O	?	1.9%	12.6µM*
CN(CC(=O)NC1CCN(Cc2ccccc2)CC1)S(=O)(=O)c1ccc(Br)s1	-20.7%	nt	26.0%
O=C(N1CCN(c2ccccn2)CC1)N1c2ccccc2Sc2ccccc21	-23.8%	-0.9%	9.9%
CSCCC(N)C(=O)NC(CC(C)C)C(=O)NC(Cc1ccccc1)C(=O)O (stereo not drawn)	-1.2%	1.4%	-3.6%
Clc1ccc(CSc2nnc(-c3ccc4c(c3)OCO4)o2)cc1	9.8%	-1.5%	35.0%
CCOc1ccc(-c2[nH]ncc2-c2ccc(Cl)cc2)c(O)c1	?	nt	11.2µM*
Cc1cccc(-n2c(Cc3ccccc3)n[nH]c2=S)c1	14.1µM*	0.1%	3.98µM*
CC(C)N1C(=O)CCC1C(=O)NCc1cccs1 (stereo not drawn)	-1.3%[10 µM]	12.6%	11.5%
CN(CCC#N)C(=O)COC(=O)c1cc(Cl)cc(Cl)c1N	4.8%	-0.6%	3.7%
C=CCNC(=S)NNC(=O)CSc1nc2ccccc2s1	?	-3.3%	7.08µM*
Cc1ccc(-n2ncc3c2CCCC3NC(=O)c2ocnc2C)cc1C (stereo not drawn)	7.08µM*	nt	21.0%
CCN(CC)CCCn1c(-c2ccccc2)nc2c(N3CCOCC3)nc(C)nc21	7.2%	-4.0%	-0.2%
O=C(c1ccco1)N1CCn2c1nc1ccccc12	3.0%	?	?
CC1=CC(C)[C@H](/C=N/n2c(=O)[nH]c3c([nH]c4ccc(C)cc43)c2=O)C(C)C1 (stereo partly drawn)	-24.3%	1.4%	-5.2%
COc1ccccc1NS(=O)(=O)c1cccc(C(=O)OCc2nc3ccccc3s2)c1	-3.3%	-1.0%	37.0%
CC1(C)Cc2ccccc2-c2nnc(-c3ccc4ccccc4n3)n21	-1.2%	-0.4%	-27.0%
O=[N+]([O-])c1ccc(/C=N/NC(=S)Nc2ccccc2F)o1	7.94µM*	-0.1%	7.08µM*
SMILES	VP16 counter	KinaseGlo FLuc	RORgamma inh
O=C(O)c1ccc(Nc2ncnc3scc(-c4ccccc4)c23)cc1	7.6%	-1.4%	1.1%
CCCCn1c(-c2nonc2N)nc2ccccc21	-11.6%	5.5%	?
O=C(COc1ncnc2sccc12)Nc1cccc(S(=O)(=O)N2CCCC2)c1	-5.8%	nt	32.8%
Cc1cc(-c2n[nH]c(=S)n2/N=C/c2ccc(C)o2)n[nH]1	-0.8%	nt	-8.0%
CC(C)(C)c1ccc(CSc2nc(N)cc(=O)[nH]2)cc1	7.94µM*	nt	-44.8%
Cc1cc(NC(=O)CSc2nnnn2C)n(-c2ccccc2)n1	-2.2%	0.2%	-2.8%
Cc1noc(C)c1-c1cncnc1Nc1ccccc1	14.4%	nt	21.2%
C[n+]1ccn(CC(=O)c2cc(C(C)(C)C)c(O)c(C(C)(C)C)c2)c1	-13.9%	nt	24.2%
O=[N+]([O-])c1ccc(COc2cccc3cccnc23)cc1	-13.5%	nt	21.1%
Cc1ccc(NC(=O)C2CCC(CNC(=O)[C@@H]3Cc4ccccc4CN3)CC2)c(C)c1 (stereo partly drawn)	2.3%	nt	-28.4%
CC(C)CO/N=C1/C[C@@H](O)[C@@H](O)[C@@H]2[C@@H]3C(=O)N(Cc4ccccc4)C(=O)[C@H]3CC[C@H]12	7.7%[10 µM]	nt	5.7%[10 µM]
COc1ccccc1/C=C/C=N/n1c(C2CCCCC2)n[nH]c1=S	2.51µM*	2.5%	1.41µM*
S=C(NCc1ccccc1Cl)Nc1ccccc1Cl	2.82µM*	-0.5%	0.562µM*
COc1ccccc1O	-1.8%	nt	16.8%
COc1ccc2c(=O)c(C)c(-c3ccccc3)oc2c1CN(C)C	-2.7%	nt	23.0%
